# This is one part of a sample in which hits are shown more often than they occur.
# Methyltransferases – Primary Screen for Target Class Profiling of Small Molecule Inhibitors of Methyltransferases; purified enzyme, MTase-Glo SAH luminescence; hits give low values; calls only at 40 µM; 3.9% of 25,000 active; call rule not given here
#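 Each enzyme was assayed with SAM and its substrate. SAH formation detected by MTase-Glo luminescence; single-point 40 uM screen[…].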
# * marks the source's active call; other numbers are inactive results; i = inactive; + = active, no number. % is scaled to controls: 0 for no effect and ±100 for the full control effect.
SMILES,Methyltransferases
O=C(CCc1nnc2n(Cc3ccccc3Cl)c(=O)c3ccccc3n12)NCCN1CCOCC1,i
CN(C)c1ccc(-c2nnc3n(Cc4ccc(F)cc4)c(=O)c4ccccc4n23)cc1,i
COc1ccc(CN2C(=O)c3cc4sccc4n3CC2(C)C(=O)NC2CCC(C)CC2)cc1 (stereo unspecified),i
CCCn1c(=O)c2ccc(C(=O)NC(C)C)cc2n2c(=O)n(Cc3cccc(F)c3)nc12,i
O=C(CCc1nnc2n(Cc3ccccc3Cl)c(=O)c3ccccc3n12)NCCCN1CCCC1=O,i
Cc1cc(N)c2ccccc2[n+]1CCCCCCCCCC[n+]1c(C)cc(N)c2ccccc21,+
COc1ccc2nc3n[nH]c(C)c3c(NCCOCCO)c2c1,+
O=C(O)CCc1cc2ccoc2cc1O[C@@H]1O[C@H](CO)[C@@H](O)[C@H](O)[C@H]1O,i
N#C/C(=C1\Nc2ccccc2S1)c1ccnc(NCCc2cccnc2)n1,+
CCOc1ccc(CCN2C(=O)c3cc4ccccc4n3CC2(C)C(=O)NCCC(C)C)cc1OCC (stereo unspecified),i
CC1CCN(S(=O)(=O)c2ccc3c(ccn3CCC(=O)NC3CCCCC3C)c2)CC1 (stereo unspecified),i
Nc1nc(-n2cc(C(=O)O)c(=O)c3cc(F)c(N4CC(O)C4)c(Cl)c32)c(F)cc1F,+
CCCn1c(=O)c2cc(F)ccc2n2c(SCC(=O)Nc3ccc4c(c3)OCO4)nnc12,i
Cc1c(Cl)cccc1NC(=O)N1Cc2c(sc3c2CCCC3)-n2cccc2C1C(C)C (stereo unspecified),i
COc1cc(/C=C(\C#N)C(=O)Nc2nnc(C(F)(F)F)s2)ccc1OCc1ccc(C(F)(F)F)cc1C(F)(F)F,i
CCCn1c(=O)c2ccc(C(=O)NCC(C)C)cc2n2c(=O)n(CC(N)=O)nc12,i
CCOC(=O)c1cnc2ccc(-c3cncc(NS(=O)(=O)c4ccccc4)c3)cn12,+
CCN(CC)c1ccc(N2C(=O)c3ccc(-c4ccco4)n3CC2(C)C(=O)NCc2ccccc2)c(C)c1 (stereo unspecified),i
COc1ccc(-c2cc3n(n2)CC(C)(C(=O)NCc2ccccc2OC)N(c2ccc(C(C)C)cc2)C3=O)cc1 (stereo unspecified),i
C=C1C(=O)O[C@@H]2C=C(COC(C)=O)CC/C=C(\CO)CC[C@@H]12,+
CC1c2cccn2CCN1C(=O)Nc1ccccc1F (stereo unspecified),i
O=C(Cn1nc2n(Cc3ccc(F)cc3)c(=O)c3ccccc3n2c1=O)NCc1ccccc1,i
CCn1nc(CNC(=O)Cc2cccc(F)c2)c2ccccc21,i
CC(C)CCNC(=O)C1(C)Cn2c(ccc2-c2ccco2)C(=O)N1CCc1ccc(Cl)cc1 (stereo unspecified),i
CCOc1ccc(CN2C(=O)c3nc4ccccc4n3CC2(C)C(=O)NC2CCC(C)CC2)cc1 (stereo unspecified),i
SMILES,Methyltransferases
Cc1ccc(CN2C(=O)c3cc4occc4n3CC2(C)C(=O)NC2CCCC(C)C2C)cc1 (stereo unspecified),i
OCC1(CC2CC2)CCCN(Cc2ccc(C(F)(F)F)nc2)C1 (stereo unspecified),i
Cc1ccc(CN2CC[C@H](c3nc4ccc(C)cc4[nH]3)C2)cc1,i
Clc1ccc(C(Cn2ccnc2)OCc2c(Cl)cccc2Cl)c(Cl)c1 (stereo unspecified),+
CC1=C2C[C@@]3(C)C(CCC[C@@H]3C)C(O)C2OC1=O (stereo partly specified),i
COc1ccccc1CNC(=O)C1(C)Cn2c(cc3ccccc32)C(=O)N1Cc1cccnc1 (stereo unspecified),i
CCOC(=O)c1cc2n(n1)CC(C)(C(=O)NCCCOC)N(c1ccc(OCC)cc1)C2=O (stereo unspecified),i
N#Cc1cccc(-c2c[nH]c3ncnc(N4CCOCC4)c23)c1,+
COc1cccc(Cn2nc3n(Cc4ccccc4)c(=O)c4ccc(C(=O)NCC(C)C)cc4n3c2=O)c1,i
O=C(CSc1nnc2n(CCc3ccccc3)c(=O)c3ccccc3n12)Nc1ccc(F)cc1,i
CCc1ccccc1NC(=O)Cn1nc2n(C(C)C)c(=O)c3ccc(C(=O)NC4CCCC4)cc3n2c1=O,i
CCC1c2ccc(C)n2CCN1C(=O)Nc1cccc(Cl)c1C (stereo unspecified),i
C[C@@H]1CN(c2ccc(C(=O)N3CCC(N4CCOCC4)CC3)cn2)C[C@H](C)O1,i
